Results published in PubChem BioAssay (NCATS).
Where “and” joins values, the source holds several entries; their conditions need not be identical. Equal values may be shown once. Inconclusive results are not listed. A structure can be active in one record and inactive in another. Calls of active or inactive are those of the source. The call rests on the fitted dose curve; in most records, active means well fitted curve in the direction sought with a large enough effect; inconclusive means small, poorly fitted or top-dose-only effect, or another doubt; inactive means no such curve, though single readings can be large; an effect the other way counts as inactive or inconclusive.

Assay: P-glycoprotein substrates identified in KB-8-5-11 adenocarcinoma cell line, qHTS therapeutic library screen (AID 1346987); further: nearly all actives have a fitted effect of over 65% in size; on activity change, negative = cytotoxicity: on the % scale 0 is the no-effect control and ±100 the full control effect
Settings: KB-8-5-11 (P-gp overexpressing) viability, CellTiter-Glo, 72 h; series mostly up to 44.5 µM; activity change, negative = cytotoxicity: at the top concentration
In short: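 Steps: plate 500 KB-8-5-11 cells/well in DMEM + 10% FCS (colchicine removed); pin compounds in dose-response; incubate 72 h, 37 degree C, 5% CO2; add CellTiter-Glo, 5 min; read luminescence.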
Potency means the concentration at half of the fitted maximal effect.

SMILES	Potency	activity change, negative = cytotoxicity	outcome
CCn1c(-c2nonc2N)nc2cncc(CNC3CCNCC3)c21	inactive		
N[C@@H](CC(=O)N1CCn2c(nnc2C(F)(F)F)C1)Cc1cc(F)c(F)cc1F		4.9% (inactive)	
CNC(=O)[C@H](Cc1ccccc1)NC(=O)[C@H](CC(C)C)[C@H](CSc1cccs1)C(=O)NO		0.565% (inactive)	
CC1(C)[C@H]2CC[C@]3(C)[C@@H](C(=O)C=C4[C@@H]5C[C@@](C)(C(=O)O)CC[C@]5(C)CC[C@]43C)[C@@]2(C)CC[C@@H]1O			inactive
CCN1CCN(c2ccc(Nc3cc(N(C)C(=O)Nc4c(Cl)c(OC)cc(OC)c4Cl)ncn3)cc2)CC1	inactive and 16.4 µM (active)		
CCN(CCO)CCCOc1ccc2c(Nc3cc(CC(=O)Nc4cccc(F)c4)[nH]n3)ncnc2c1		-5.5% (inactive)	
CN(C)CCOc1ccc(C(=C(CCCl)c2ccccc2)c2ccccc2)cc1			inactive
O=C1CCCC(=O)C1C(=O)c1ccc(C(F)(F)F)cc1[N+](=O)[O-]		9.59% (inactive)	
COc1ccc2c(c1)c(C1=C(c3c[nH]c4ccccc34)C(=O)NC1=O)cn2CCCN(C)C		-8.81% (inactive)	
OC[C@H]1O[C@@H](O[C@H]2[C@@H](O)[C@@](O)(CO)O[C@@H]2CO)[C@H](O)[C@@H](O)[C@@H]1O		1.15% (inactive)	
CCCCOCCOc1nc(-c2ccc(C(=O)O)c(F)c2)sc1C		-7.66% (inactive)	
CCN(CC)CCCCNc1nc2cc(Cl)c(Cl)cc2nc1-c1ccc(-c2cccs2)s1	9.35 µM (active)		
CC1(C)C(N(O)C(=O)Nc2ccc(Cl)cc2)N(c2ccc(Cl)cc2)C(=O)N1CC(=O)NN=CC=Cc1ccc([N+](=O)[O-])o1 (configuration not stated)		0.077% (inactive)	
Nc1ccc(-c2ccc3ncc4ccc(=O)n(-c5cccc(C(F)(F)F)c5)c4c3c2)cn1	1 nM (active) and 36.6 nM (active)		
C[C@H](CCC(=O)O)[C@H]1CC[C@H]2[C@H]3[C@@H](CC[C@]12C)[C@@]1(C)CC[C@@H](O)C[C@H]1C[C@@H]3O		-12.8% (inactive)	
CNC1CCC(N(Cc2cccc(-c3ccncc3)c2)C(=O)c2sc3ccccc3c2Cl)CC1 (configuration not stated)	11.8 µM (active) and 20.6 µM (active)		
COc1c(C)c2c(c(O)c1CC=C(C)CCC(=O)O)C(=O)OC2	6.62 µM (active)		
Cc1cnc(Nc2cccc(CN3CCOCC3)c2)nc1Nc1cccc(S(=O)(=O)NC(C)(C)C)c1	inactive and 4.11 µM (active)		

SMILES	Potency	activity change, negative = cytotoxicity	outcome
CC(C)(OCc1nn(Cc2ccccc2)c2ccccc12)C(=O)O	inactive		
Cc1ccccc1-n1c(Cn2nc(-c3cccc(O)c3)c3c(N)ncnc32)nc2cccc(C)c2c1=O	inactive		
NC(N)=Nc1nc(CSCCC(N)=NS(N)(=O)=O)cs1			inactive
CCOC(=O)[C@H]1O[C@H]1C(=O)N[C@@H](CC(C)C)C(=O)NCCC(C)C		8.31% (inactive)	
CCCCCOC(=O)Nc1nc(=O)n([C@@H]2O[C@H](C)[C@@H](O)C2O)cc1F (some centres not stated)		0.678% (inactive)	
COc1ccc(-c2oc3c(CC=C(C)C)c(O)cc(O)c3c(=O)c2O)cc1		-13.7% (inactive)	
CCOC(=O)[C@H](CCc1ccccc1)N[C@@H](C)C(=O)N1CCCC1C(=O)O (some centres not stated)			inactive
CCNC(=O)[C@H]1O[C@@H](n2cnc3c(N)nc(NCCc4ccc(CCC(=O)O)cc4)nc32)[C@H](O)[C@H]1O			inactive
COc1ccc(-c2nc3ccc(C4=NNC(=O)CC4C)cc3[nH]2)cc1 (configuration not stated)	inactive		
CC1=C(CC(=O)O)c2cc(F)ccc2C1=Cc1ccc(S(C)=O)cc1 (configuration not stated)		8.9% (inactive)	
COc1cc2c(cc1OC)CC(=O)N(CCCN(C)C[C@H]1Cc3cc(OC)c(OC)cc31)CC2		-9.37% (inactive)	
CC1=C(C(=O)Nc2cc3cn[nH]c3cc2F)C(c2ccc(C(F)(F)F)cc2)CC(=O)N1 (configuration not stated)	inactive		
CN1CC(=O)NC1=NC(=O)Nc1cccc(Cl)c1		-4.64% (inactive)	
O=C(O)C1=NC(C(=O)O)CC(C=CN2c3cc(O)c(OC4OC(CO)C(O)C(O)C4O)cc3CC2C(=O)O)=C1 (configuration not stated)			inactive
O=C(O)c1nc(=O)[nH]c(=O)[nH]1	inactive		
C=C[C@@H]1CN2CCC1C[C@@H]2C(O)c1ccnc2ccc(OC)cc12 (some centres not stated)		-13.2% (inactive)	
Cc1nc2c([nH]1)CCN(C(=O)c1ccc(NC(=O)c3ccccc3-c3ccccc3)cc1)c1ccccc1-2	inactive		
CCC(c1ccc(O)cc1)C(CC)c1ccc(O)cc1 (configuration not stated)		-7.97% (inactive)	

Assay: NS1 protein of Zika virus - qHTS assay to identify small molecule inhibitors in human HEK 293 cells (AID 1347053); further: nearly all actives have a fitted effect of over 55% in size;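 on activity change, negative = inhibition: plate controls were infected untreated cells for no effect and uninfected cells for full effect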
Settings: HEK293 ZIKV MR766 infection, NS1 TR-FRET, 24 h; series mostly up to 46.1 µM; activity change, negative = inhibition: at the top concentration
In short: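 Inhibition of NS1 expression was scored in HEK 293 cells given compound 1 h ahead of MR766 virus (MOI = 0.5). Following 24 h at 37 C, two anti-NS1 antibodies generated a TR-FRET signal, scaled between uninfected and infected controls.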

SMILES	activity change, negative = inhibition	Potency
CCn1c(-c2nonc2N)nc2cncc(CNC3CCNCC3)c21	10.9% (inactive)	
N[C@@H](CC(=O)N1CCn2c(nnc2C(F)(F)F)C1)Cc1cc(F)c(F)cc1F	0.906% (inactive)	
CNC(=O)[C@H](Cc1ccccc1)NC(=O)[C@H](CC(C)C)[C@H](CSc1cccs1)C(=O)NO	-8.12% (inactive)	
CC1(C)[C@H]2CC[C@]3(C)[C@@H](C(=O)C=C4[C@@H]5C[C@@](C)(C(=O)O)CC[C@]5(C)CC[C@]43C)[C@@]2(C)CC[C@@H]1O	11.9% (inactive)	
CCN1CCN(c2ccc(Nc3cc(N(C)C(=O)Nc4c(Cl)c(OC)cc(OC)c4Cl)ncn3)cc2)CC1	15.7% (inactive)	
CCN(CCO)CCCOc1ccc2c(Nc3cc(CC(=O)Nc4cccc(F)c4)[nH]n3)ncnc2c1	-10.2% (inactive)	
CN(C)CCOc1ccc(C(=C(CCCl)c2ccccc2)c2ccccc2)cc1	2.91% (inactive)	
O=C1CCCC(=O)C1C(=O)c1ccc(C(F)(F)F)cc1[N+](=O)[O-]	-0.114% (inactive)	
COc1ccc2c(c1)c(C1=C(c3c[nH]c4ccccc34)C(=O)NC1=O)cn2CCCN(C)C	20.1% (inactive)	
OC[C@H]1O[C@@H](O[C@H]2[C@@H](O)[C@@](O)(CO)O[C@@H]2CO)[C@H](O)[C@@H](O)[C@@H]1O	0.0521% (inactive)	
CCCCOCCOc1nc(-c2ccc(C(=O)O)c(F)c2)sc1C	-10.1% (inactive)	
CCN(CC)CCCCNc1nc2cc(Cl)c(Cl)cc2nc1-c1ccc(-c2cccs2)s1	0.244% (inactive)	
CC1(C)C(N(O)C(=O)Nc2ccc(Cl)cc2)N(c2ccc(Cl)cc2)C(=O)N1CC(=O)NN=CC=Cc1ccc([N+](=O)[O-])o1 (configuration not stated)	2.93% (inactive)	
Nc1ccc(-c2ccc3ncc4ccc(=O)n(-c5cccc(C(F)(F)F)c5)c4c3c2)cn1		0.0418 µM (active)
C[C@H](CCC(=O)O)[C@H]1CC[C@H]2[C@H]3[C@@H](CC[C@]12C)[C@@]1(C)CC[C@@H](O)C[C@H]1C[C@@H]3O	6.8% (inactive)	
CNC1CCC(N(Cc2cccc(-c3ccncc3)c2)C(=O)c2sc3ccccc3c2Cl)CC1 (configuration not stated)		9.35 µM (active)
COc1c(C)c2c(c(O)c1CC=C(C)CCC(=O)O)C(=O)OC2		0.526 µM (active)
Cc1cnc(Nc2cccc(CN3CCOCC3)c2)nc1Nc1cccc(S(=O)(=O)NC(C)(C)C)c1	2.7% (inactive)	

SMILES	activity change, negative = inhibition	Potency
CC(C)(OCc1nn(Cc2ccccc2)c2ccccc12)C(=O)O	4.95% (inactive)	
Cc1ccccc1-n1c(Cn2nc(-c3cccc(O)c3)c3c(N)ncnc32)nc2cccc(C)c2c1=O	-13.2% (inactive)	
NC(N)=Nc1nc(CSCCC(N)=NS(N)(=O)=O)cs1	0.881% (inactive)	
CCOC(=O)[C@H]1O[C@H]1C(=O)N[C@@H](CC(C)C)C(=O)NCCC(C)C	13.5% (inactive)	
CCCCCOC(=O)Nc1nc(=O)n([C@@H]2O[C@H](C)[C@@H](O)C2O)cc1F (some centres not stated)	2.15% (inactive)	
COc1ccc(-c2oc3c(CC=C(C)C)c(O)cc(O)c3c(=O)c2O)cc1	4.17% (inactive)	
CCOC(=O)[C@H](CCc1ccccc1)N[C@@H](C)C(=O)N1CCCC1C(=O)O (some centres not stated)	2.62% (inactive)	
CCNC(=O)[C@H]1O[C@@H](n2cnc3c(N)nc(NCCc4ccc(CCC(=O)O)cc4)nc32)[C@H](O)[C@H]1O	-6.34% (inactive)	
COc1ccc(-c2nc3ccc(C4=NNC(=O)CC4C)cc3[nH]2)cc1 (configuration not stated)	35.3% (inactive)	
CC1=C(CC(=O)O)c2cc(F)ccc2C1=Cc1ccc(S(C)=O)cc1 (configuration not stated)	21.1% (inactive)	
COc1cc2c(cc1OC)CC(=O)N(CCCN(C)C[C@H]1Cc3cc(OC)c(OC)cc31)CC2	3.17% (inactive)	
CC1=C(C(=O)Nc2cc3cn[nH]c3cc2F)C(c2ccc(C(F)(F)F)cc2)CC(=O)N1 (configuration not stated)	-2.05% (inactive)	
CN1CC(=O)NC1=NC(=O)Nc1cccc(Cl)c1	3.87% (inactive)	
O=C(O)C1=NC(C(=O)O)CC(C=CN2c3cc(O)c(OC4OC(CO)C(O)C(O)C4O)cc3CC2C(=O)O)=C1 (configuration not stated)	2.38% (inactive)	
O=C(O)c1nc(=O)[nH]c(=O)[nH]1	4.56% [at 20.1 µM] (inactive)	
C=C[C@@H]1CN2CCC1C[C@@H]2C(O)c1ccnc2ccc(OC)cc12 (some centres not stated)	-7.24% (inactive)	
Cc1nc2c([nH]1)CCN(C(=O)c1ccc(NC(=O)c3ccccc3-c3ccccc3)cc1)c1ccccc1-2	1.51% (inactive)	
CCC(c1ccc(O)cc1)C(CC)c1ccc(O)cc1 (configuration not stated)	2.64% (inactive)	
